Results as given in PubChem BioAssay.
Calls of active or inactive are those of the source. Unless noted, no rule for the calls is given here.

How the values were obtained:
[1] = test system: Wnt5a (protein binding on small-molecule microarray); assay: Wnt5a binders on small-molecule microarray, primary screen, biophysical, 635/667 nm fluorescence (AID 1142); details: 635 nm fluorescence, higher = more signal;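 also: fluorescence read at 667 nm with signal to noise per printed feature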
[2] = cell viability in Huh7 cells, primary screen, cytotoxicity control for HCV replication inhibitor project, CellTiter-Glo luminescence, basal, 48 h (AID 1143); details: Huh7 HCV replicon, higher = more signal, called active from +8 up or from −8 down;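 also: Huh7 hepatoma cells carrying a hepatitis C replication reporter with no stimulus; test concentration not given here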
[3] = P. aeruginosa biofilm formation inhibitors, primary screen, PAO1 strain, BacTiter-Glo luminescence, LB-PBS (AID 1144); details: 12 h, higher = more signal
[4] = CREB reporter modulators without forskolin, primary screen, cell-based, PC12, CRE-LacZ reporter, unstimulated (AID 1145); details: no forskolin, luminescence, 4.5 h, higher = more signal, called active from +8 up or from −8 down
[5] = CREB reporter modulators under forskolin, primary screen, cell-based, PC12, CRE-LacZ reporter, forskolin-stimulated (AID 1146); details: luminescence, 4.5 h, higher = more signal, called active from +8 up or from −8 down;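 also: PC12 cells with 6xCRE LacZ reporter stimulated by forskolin 10 µM; beta-galactosidase reporter signal reflecting CREB driven transcription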
[6] = target: Streptavidin (Streptomyces avidinii) (UniProt P22629); assay: streptavidin binders on small-molecule microarray, primary screen, artefact control for SMM compound annotation, biophysical, 635/667 nm fluorescence (AID 1147); details: streptavidin binding, higher = more signal;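 also: signal reflects streptavidin binding to arrayed compounds as a control protein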
Chain of Streptavidin (Streptomyces avidinii) (P22629 whole entry, looked up): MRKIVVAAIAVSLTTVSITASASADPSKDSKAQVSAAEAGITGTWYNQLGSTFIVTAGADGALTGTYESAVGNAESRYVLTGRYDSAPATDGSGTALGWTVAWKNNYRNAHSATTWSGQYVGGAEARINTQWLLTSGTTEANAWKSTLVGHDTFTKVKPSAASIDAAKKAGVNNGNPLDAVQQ

[7] = small-molecule binders of probe aInhba, primary screen, biochemical, small-molecule microarray, 635/667 nm fluorescence (AID 1148); details: higher = more signal;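 also: score merges 667nm spot fluorescence with signal-to-noise for antibody binding to printed compounds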
Torsin-1A (Homo sapiens) [8] = target: Torsin-1A (Homo sapiens) (UniProt O14656); assay: torsin A binders from cell lysate, primary screen, small-molecule microarray, wild-type, 635/667 nm (AID 1149); details: COS7 hTOR1A-WT lysate, 635 nm fluorescence, higher = more signal
Chain of Torsin-1A (Homo sapiens) (O14656 whole entry, looked up): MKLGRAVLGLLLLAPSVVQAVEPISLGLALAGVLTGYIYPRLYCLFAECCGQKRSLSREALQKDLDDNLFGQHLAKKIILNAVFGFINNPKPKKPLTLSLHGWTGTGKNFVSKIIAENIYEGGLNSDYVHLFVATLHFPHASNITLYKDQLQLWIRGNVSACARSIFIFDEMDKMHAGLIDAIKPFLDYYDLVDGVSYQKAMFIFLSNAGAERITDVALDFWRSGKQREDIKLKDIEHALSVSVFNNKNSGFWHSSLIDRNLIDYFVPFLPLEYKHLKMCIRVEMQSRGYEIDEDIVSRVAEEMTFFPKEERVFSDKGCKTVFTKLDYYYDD

Torsin-1A (Homo sapiens) [9] = target: Torsin-1A (Homo sapiens) (UniProt O14656); assay: small-molecule binders of mutant TOR1A in lysate, primary screen, cell lysate, small-molecule microarray, COS7 lysate, 635/667 nm fluorescence (AID 1150); details: COS7 hTOR1A mutant lysate, 635 nm fluorescence, higher = more signal;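 also: score pools 667 nm emission and signal to noise measuring lysate protein binding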
[10] = test system: Sonic hedgehog protein (Shh); assay: small-molecule binders of Shh protein, primary screen, biochemical, small-molecule microarray, 635/667 nm fluorescence (AID 1151); details: small-molecule microarray binding, 635 nm fluorescence; higher = more signal;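 also: Shh protein binding to compounds spotted on small-molecule microarray slides; score combines spot fluorescence intensity with signal-to-noise across triplicate slides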
[11] = E. coli DRC41 culture turbidity changes, primary screen, E. coli filamentation inducer project, strain DRC41, OD650, 48 h (AID 1152);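 also: E. coli MC1000 strain DRC41 lacking acrAB efflux pump and sulA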; details: E. coli DRC41 (acrAB sulA), higher = more signal, called active from +8 up or from −8 down
[12] = small-molecule binders of probe aLefty1, primary screen, biochemical, small-molecule microarray, 635/667 nm fluorescence (AID 1153); details: higher = more signal;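 also: score merges spot fluorescence with signal-to-noise ratio from the scanned slide images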
[13] = PSAC antagonists in infected red cells, primary screen, cell-based, P. falciparum Indochina, OD700, 1 h (AID 1154); details: P. falciparum Indochina infected RBC osmotic lysis, higher = more signal, called active from +8 up or from −8 down
[14] = PSAC antagonists in infected red cells, primary screen, cell-based, P. falciparum Indochina, OD700, 2 h (AID 1155);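 also: lysis reports solute entry through the parasite surface anion channel PSAC; channel blockers reduce lysis of infected cells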; details: P. falciparum Indochina infected erythrocytes, osmotic lysis OD700; higher = more signal, called active from +8 up or from −8 down
[15] = osmotic lysis modulators in infected erythrocytes, primary screen, PSAC antagonist project, cell-based, P. falciparum Indochina, OD700, 3 h (AID 1156); details: higher = more signal, called active from +8 up or from −8 down
[16] = PSAC antagonists in infected red cells, primary screen, cell-based, P. falciparum Indochina, OD700, 18 h (AID 1157); details: P. falciparum Indochina infected erythrocytes, osmotic lysis OD700, 18 h; higher = more signal, called active from +8 up or from −8 down
[17] = modulators of S6 phosphorylation in cells, primary screen, cell-based, A549, cytoblot, luminescence, serum-stimulated (AID 1158); details: A549 phospho-S6 cytoblot, 5 h, higher = more signal;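 also: serum-stimulated A549 lung adenocarcinoma cells; signal is phosphorylated S6 detected by cytoblot immunostaining with HRP secondary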
[18] = target: NADPH oxidase 2 (Homo sapiens) (UniProt P04839); assay: NOX2-dependent H2O2 signal modulators, primary screen, NOX inhibitor project, cell-based, HEK293-NOX2, PMA-stimulated, Amplex Red fluorescence (AID 1159); details: 45 min, higher = more signal, called active from +8 up or from −8 down; also: test concentration not given here
Chain of NADPH oxidase 2 (Homo sapiens) (P04839 whole entry, looked up): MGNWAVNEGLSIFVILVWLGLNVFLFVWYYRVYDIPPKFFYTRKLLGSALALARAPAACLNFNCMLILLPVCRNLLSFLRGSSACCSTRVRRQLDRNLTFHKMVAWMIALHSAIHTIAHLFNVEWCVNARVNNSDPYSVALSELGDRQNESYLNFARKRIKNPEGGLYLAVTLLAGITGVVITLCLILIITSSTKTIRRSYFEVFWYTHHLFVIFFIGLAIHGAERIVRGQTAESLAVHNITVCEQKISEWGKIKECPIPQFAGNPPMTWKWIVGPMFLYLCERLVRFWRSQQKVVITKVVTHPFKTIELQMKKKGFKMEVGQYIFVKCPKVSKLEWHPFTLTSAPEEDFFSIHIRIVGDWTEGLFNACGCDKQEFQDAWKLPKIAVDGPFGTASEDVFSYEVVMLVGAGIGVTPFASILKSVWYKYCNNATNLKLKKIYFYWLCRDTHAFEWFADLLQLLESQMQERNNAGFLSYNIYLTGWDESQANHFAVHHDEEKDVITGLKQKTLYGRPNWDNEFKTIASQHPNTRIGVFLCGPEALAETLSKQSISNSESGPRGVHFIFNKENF

[19] = target: NADPH oxidase 4 (Homo sapiens) (UniProt Q9NPH5); assay: NOX4-dependent H2O2 signal modulators, primary screen, NOX inhibitor project, cell-based, HEK293-NOX4, tetracycline-induced, Amplex Red fluorescence (AID 1160); details: 45 min, higher = more signal, called active from +8 up or from −8 down
Chain of NADPH oxidase 4 (Homo sapiens) (Q9NPH5 whole entry, looked up): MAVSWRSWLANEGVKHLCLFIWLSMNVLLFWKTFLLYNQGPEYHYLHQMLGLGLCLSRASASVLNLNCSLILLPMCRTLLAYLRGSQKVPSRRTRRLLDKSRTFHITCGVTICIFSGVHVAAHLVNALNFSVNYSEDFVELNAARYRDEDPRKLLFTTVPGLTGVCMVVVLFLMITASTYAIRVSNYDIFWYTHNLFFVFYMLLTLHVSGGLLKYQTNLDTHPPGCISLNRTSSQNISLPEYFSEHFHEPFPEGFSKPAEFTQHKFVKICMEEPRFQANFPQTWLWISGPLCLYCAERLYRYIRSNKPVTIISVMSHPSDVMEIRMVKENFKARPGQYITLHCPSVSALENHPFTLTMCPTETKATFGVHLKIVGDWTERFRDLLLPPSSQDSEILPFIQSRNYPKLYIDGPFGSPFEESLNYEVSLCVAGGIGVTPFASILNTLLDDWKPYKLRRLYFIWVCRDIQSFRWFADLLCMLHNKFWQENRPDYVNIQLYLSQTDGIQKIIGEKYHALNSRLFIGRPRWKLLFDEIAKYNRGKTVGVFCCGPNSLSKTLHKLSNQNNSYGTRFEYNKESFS

[20] = target: NADPH oxidase 5 (Homo sapiens) (UniProt Q96PH1); assay: NOX5-dependent H2O2 signal modulators, primary screen, NOX inhibitor project, cell-based, HEK293-NOX5, Amplex Red fluorescence (AID 1161); details: HEK293-NOX5, ionomycin, 45 min, higher = more signal
Chain of NADPH oxidase 5 (Homo sapiens) (Q96PH1 whole entry, looked up): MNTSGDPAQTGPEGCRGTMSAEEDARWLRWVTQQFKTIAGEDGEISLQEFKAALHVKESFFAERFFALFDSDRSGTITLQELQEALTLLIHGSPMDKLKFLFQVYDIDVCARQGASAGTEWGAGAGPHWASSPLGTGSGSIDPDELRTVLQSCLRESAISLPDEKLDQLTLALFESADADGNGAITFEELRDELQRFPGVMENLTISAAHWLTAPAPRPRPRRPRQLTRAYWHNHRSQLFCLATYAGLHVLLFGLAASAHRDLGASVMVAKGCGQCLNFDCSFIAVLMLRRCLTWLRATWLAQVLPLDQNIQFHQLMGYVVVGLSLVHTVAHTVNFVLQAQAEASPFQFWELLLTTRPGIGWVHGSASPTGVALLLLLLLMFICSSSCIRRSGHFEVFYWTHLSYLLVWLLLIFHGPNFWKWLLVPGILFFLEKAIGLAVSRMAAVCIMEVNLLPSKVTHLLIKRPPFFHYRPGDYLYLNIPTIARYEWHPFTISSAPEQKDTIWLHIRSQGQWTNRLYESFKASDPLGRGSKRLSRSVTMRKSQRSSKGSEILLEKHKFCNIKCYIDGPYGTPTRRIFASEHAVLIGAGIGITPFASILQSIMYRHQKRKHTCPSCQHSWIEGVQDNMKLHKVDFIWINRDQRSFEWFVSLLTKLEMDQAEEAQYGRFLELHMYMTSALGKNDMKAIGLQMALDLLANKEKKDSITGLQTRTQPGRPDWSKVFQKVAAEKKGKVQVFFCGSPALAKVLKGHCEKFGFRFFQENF

Structure (SMILES)	composite z-score [1]	z-score [2]	z-score [3]	z-score [4]	z-score [5]	composite z-score [6]	composite z-score [7]	composite z-score (Torsin-1A (Homo sapiens) [8])	composite z-score (Torsin-1A (Homo sapiens) [9])	composite z-score [10]	z-score [11]	composite z-score [12]	z-score [13]	z-score [14]	z-score [15]	z-score [16]	z-score [17]	z-score [18]	z-score [19]	z-score [20]
COC(=O)[C@H](C)NC(=O)CCC1CC(OC(=O)NCc2cccc3ccccc23)CC2(CCCC(COC(=O)NCCCN3CCCC3=O)O2)O1 (stereo not given in full)	0.205	-0.0671 (inactive)	-1.07 (inactive)	-0.438 (inactive)	-0.178 (inactive)	0.865	-0.152	0.519	0.745	0.608	-3.55 (inactive)	0.582	0.381 (inactive)	0.397 (inactive)	0.0085 (inactive)	0.246 (inactive)	-0.463	-0.383 (inactive)	-0.0825 (inactive)	-0.075
CCN1C(C)=C(C(=O)OC)[C@@H](c2ccccc2)N2C(=O)[C@](O)(C(=O)OC)CC(C(C)=O)=C12	0.24	0.0021 (inactive)	-0.63 (inactive)	-0.324 (inactive)	-0.482 (inactive)	-0.466	-0.0986	0.837	0.153	0.742	-0.0844 (inactive)	-0.22	0.725 (inactive)	0.893 (inactive)	0.62 (inactive)	0.195 (inactive)	0.825	0.188 (inactive)	0.724 (inactive)	0.697
COc1cccc([C@H]2Oc3ccc(OC)cc3C(=NO[C@@H](C)c3cc(-c4c(C)cc(C)cc4C)no3)[C@@H]2O)c1	-0.556	-0.686 (inactive)	0.409 (inactive)	1.42 (inactive)	0.596 (inactive)	-0.756	-0.23	-1.26	-0.489	-2.3	-1.74 (inactive)	-0.0061	5.05 (inactive)	1.38 (inactive)	-0.0548 (inactive)	0.907 (inactive)	-0.902	0.314 (inactive)	0.21 (inactive)	-0.577
C#CCCCON=C1C[C@@H](O)[C@@H](O)[C@@H]2[C@@H]3C(=O)N(C4CCCCC4)C(=O)[C@@H]3CC[C@@H]12	-0.0633	0.0192 (inactive)	-0.356 (inactive)	1.78 (inactive)	-0.0263 (inactive)	-0.383	-0.286	-0.0195	-0.336	0.353	0.0164 (inactive)	-0.276	1.17 (inactive)	-0.164 (inactive)	-0.492 (inactive)	0.132 (inactive)	-0.25	1.13 (inactive)	0.699 (inactive)	-0.0773
O=C1[C@H]2[C@H]3[C@H](O)[C@H](O)CC(=NO[C@@H]4O[C@H](CO)[C@@H](O)[C@H](O)[C@H]4O)[C@@H]3CC[C@H]2C(=O)N1C[C@@H]1CCCO1	0.185	-2.92 (inactive)	-0.131 (inactive)	0.885 (inactive)	0.0432 (inactive)	0.0066	-0.128	0.339	-0.0388	0.89	-1.2 (inactive)	-0.0462	0.377 (inactive)	-0.963 (inactive)	0.389 (inactive)	-2.39 (inactive)	0.054	-2.04 (inactive)	-0.772 (inactive)	-0.711
O=C1C[C@@H](O)[C@@H](O)[C@@H]2[C@@H]3C(=O)N(Cc4ccccc4)C(=O)[C@@H]3CC[C@H]12	0.0217	-0.3 (inactive)	-0.473 (inactive)	-0.293 (inactive)	-0.497 (inactive)	0.636	-0.0719	0.176	0.37	0.718	-0.675 (inactive)	-0.147	1.56 (inactive)	0.586 (inactive)	0.215 (inactive)	0.526 (inactive)	-0.254	2.31 (inactive)	-0.79 (inactive)	0.127
COC(=O)[C@H](C)NC(=O)CCC1CC(OC(=O)NCc2ccc3c(c2)OCO3)CC2(CCCC(COC(=O)NCCc3ccc(Cl)cc3)O2)O1 (stereo not given in full)	-0.132	0.173 (inactive)	-0.0135 (inactive)	-0.526 (inactive)	0.336 (inactive)	-0.334	-0.159	-0.157	0.193	0.579	-0.51 (inactive)	-0.101	2.17 (inactive)	0.223 (inactive)	1.29 (inactive)	0.272 (inactive)	0.688	1.73 (inactive)	0.148 (inactive)	0.879
O=C1CCCC=C1C(O)c1ccc([N+](=O)[O-])cc1 (stereo not given)	0.042	1.18 (inactive)	0.843 (inactive)	-0.706 (inactive)	0.126 (inactive)	0.0753	-0.212	0.911	0.0183	-0.676	0.134 (inactive)	-0.217	-0.487 (inactive)	-0.347 (inactive)	-0.324 (inactive)	-0.342 (inactive)	0.317	1.42 (inactive)	0.262 (inactive)	-0.56
COCCNC(=O)OCC1CCCC2(CC(OC(=O)NCc3cccc4ccccc34)CC(CCC(=O)N[C@@H](C)C(=O)OC)O2)O1 (stereo not given in full)	0.278	-0.862 (inactive)	-0.496 (inactive)	0.376 (inactive)	1.47 (inactive)	0.403	-0.157	0.413	0.41	0.971	0.434 (inactive)	-0.198	-1.58 (inactive)	-0.523 (inactive)	-1.28 (inactive)	0.174 (inactive)	-0.582	-0.155 (inactive)	1.49 (inactive)	2.08
